These results are taken from PubChem BioAssay AID2013 (Sanford-Burnham Center for Chemical Genomics, 2009).

SMILES strings stand for the structures. In all, about 290,000 compounds went through this assay and about 370 (0.13%) were called active. For the sample, actives were picked, then their nearest neighbours and some compounds at random. Potency and affinity values are given separately. Unmarked numbers belong to inactive results.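 Rule for the calls: active = spots per cell inhibited over 60%, with over 100 cells counted and total cytoplasm intensity under 500,000; inconclusive = wells with under 100 cells, flagged as likely toxic; inactive = the rest.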

The target of this test is G-protein coupled receptor 55 (Homo sapiens) (UniProt Q9Y2T6). The test is described as follows: inhibition of LPI-stimulated GPR55 beta-arrestin translocation – imaging, U2OS, beta-arrestin-GFP, LPI agonist, primary screen (AID 2013).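 Note: U2OS cells stably carrying GPR55 and arrestin-GFP stimulated by 5 µM LPI near EC80; imaged beta-arrestin-GFP aggregate spots per cell after agonist stimulation; plate controls were LPI-stimulated DMSO wells for no effect and DMSO wells without LPI for full effect.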 Particulars: LPI antagonism, at 10 µM, stronger effect = higher value.
Chain of G-protein coupled receptor 55 (Homo sapiens) (Q9Y2T6 whole entry, looked up): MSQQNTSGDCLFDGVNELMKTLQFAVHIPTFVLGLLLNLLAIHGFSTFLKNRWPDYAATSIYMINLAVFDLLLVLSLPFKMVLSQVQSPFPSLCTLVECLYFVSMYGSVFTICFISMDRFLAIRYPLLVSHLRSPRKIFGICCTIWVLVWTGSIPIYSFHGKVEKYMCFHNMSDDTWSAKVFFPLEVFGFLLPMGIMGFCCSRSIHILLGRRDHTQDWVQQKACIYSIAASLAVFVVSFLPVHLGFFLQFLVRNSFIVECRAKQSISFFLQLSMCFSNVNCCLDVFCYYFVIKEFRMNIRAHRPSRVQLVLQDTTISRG
Consider `CCN1CCCC1CN(Cc1cc2cc(OC)ccc2[nH]c1=O)C(=O)NCc1ccccc1` (stereo not drawn), for which the inhibition was 11.3%. With `CC(NC(=O)CCCCCNC(=O)N1CCn2c1nc1ccccc12)c1ccccc1` (stereo not drawn) the figure was 2.2%; with `Cc1cnc(NC(=O)NCC2CCCC(CNC(=O)Nc3ncc(C)s3)C2)s1` (stereo not drawn), -6.9%. With `COc1ccc(N(C(=O)c2ccncc2)S(=O)(=O)c2ccc(F)cc2)cc1` the figure was -6%; with `Cc1ccc(C(C)C)c(OCC(O)CN2CCc3ccccc3C2)c1` (stereo not drawn), 2.1%.

As for `CC(=O)N(c1ccccc1)C1CCCC1`, the inhibition was 3.9%. With `CCOC(=O)c1c(CN(C)C)n(-c2ccc(C)cc2)c2cc(Br)c(O)cc12` the figure was -0.7%; with `COc1ccc(-c2sc(Nc3ccccc3)n[n+]2C)c(C)c1C`, -7%; with `Clc1ccccc1OCCCn1ccnc1`, -2.4%. With `COc1ccc(-n2c(C)cc(C=O)c2C)cc1Cl` the figure was 15.8%. Regarding `COc1ccc(C2CCCN2CC(O)COc2ccccc2C(C)C)cc1` (stereo not drawn), the inhibition is 5.6%.

As for `COCCCNC(=O)c1ccc([N+](=O)[O-])c(Cl)c1`, the inhibition was 2.9%.

Regarding `CC(=O)NC(=S)Nc1cccc2ccc(C)nc12`, the inhibition is -6.6%. With `COc1ccc(-c2cc(C(=O)N3CCN(c4ccccc4O)CC3)c3ccccc3n2)cc1OC`, the inhibition is 13.3%. With `O=C1/C(=C/c2ccccc2)SC(=S)N1C1CCS(=O)(=O)C1` (stereo not drawn) the figure was 9.4%. With `O=C(c1cccnc1)N1CCN(C(=O)c2cccc(Cl)c2)CC1` the figure was -12.2%; with `CC(=O)NS(=O)(=O)c1ccc(NC(=O)C(Sc2ccccc2)c2ccccc2)cc1` (stereo not drawn), 8%. With `O=C(O)c1cc(-c2ccc(/C=C3/SC(=S)N(Cc4ccccc4)C3=O)o2)ccc1Cl` the figure was 61.2% (active); with `Cc1c(N=Cc2c(O)n(C)c(=O)c3ccccc23)c(=O)n(-c2ccccc2)n1C`, 1.5%.

Regarding `O=C(NCC(=O)N(c1ccccc1)C(C(=O)NCC1CCCO1)c1ccccc1)c1ccco1` (stereo not drawn), the inhibition was -16.3%. As to `N#Cc1c(/N=C/c2ccccc2)oc(-c2ccccc2)c1-c1ccccc1`, the inhibition is -11.7%. With `COc1ccc(C(C)=O)cc1CSc1nnc(Nc2ccc(C)cc2C)s1` the figure was 1.3%. With `Cc1ccc(CSCCNC(=O)c2ccc(N(C)S(=O)(=O)c3ccccc3)cc2)cc1` the figure was 4.4%; with `COc1ccc(/C(C)=N\Nc2nc(-c3ccccc3)cc(=O)[nH]2)cc1`, 12.1%. With `Cc1ccc(OCCN2CCN(CC(O)Cn3c4ccccc4c4ccccc43)CC2)cc1` (stereo not drawn) the figure was 72.6% (active). Regarding `Cc1noc(C)c1CN(C(=S)NC1CC1)c1ccccc1`, the inhibition is 4.1%. With `O=C(Cn1ncn2c(cc3ccccc32)c1=O)NCCc1cccs1` the figure was -4.4%. With `CCOC(=O)c1c(C)n(C)c2ccc(OC)c(NC(=O)CN3CCC(C(=O)OCC)CC3)c12` the figure was -6.7%; with `Cc1ccsc1C(=O)N(c1nc2ccccc2s1)c1c(C)cccc1C`, 9.7%; with `CN(C)c1ccc(/C=N/n2c(COc3ccccc3)n[nH]c2=S)cc1`, 1.6%. With `COc1ccc(N(CC(=O)Nc2cc(C)ccc2C)S(=O)(=O)c2c(C)nn(C)c2C)cc1` the figure was 10%; with `O=C(N/N=C/c1ccc(Cl)c([N+](=O)[O-])c1)c1cc(-c2ccc3c4c(cccc24)CC3)n[nH]1`, 76.6% (active); with `O=C(Nc1ccccc1O)c1ccc2c(c1)C(=O)N(Cc1ccco1)C2=O`, 1.9%.

Regarding `CN(C)CCCN(C(=O)CCc1ccccc1)c1nc2ccc(Br)cc2s1`, the inhibition was 44.7%.

Turning to `CN(C)/C=N/c1[nH]ncc1C#N`, the inhibition is -2%. For `CNC(=O)c1sccc1Oc1ccc(F)cc1[N+](=O)[O-]`, the inhibition was 8.2%. With `Cc1cc(NC(=O)CN(C)S(=O)(=O)c2cnc[nH]2)ccc1Br` the figure was 0.7%; with `Cc1cc(SCc2ccc(Br)cc2)nc(=O)[nH]1`, -5.2%.

Regarding `CC(C)(C)OC(=O)N1CCC(c2c(C(=O)NC3CC3)cnn2-c2ccc(Cl)cc2)CC1`, the inhibition is 4.1%. With `Cc1c(NC(=O)CN2C(=O)NC(CCc3ccccc3)C2=O)c(=O)n(-c2ccccc2)n1C` (stereo not drawn) the figure was 13.9%. With `O=C(NCC(=O)N1CCN(S(=O)(=O)/C=C/c2ccccc2)CC1)c1ccc(Cl)cc1` the figure was 10.1%; with `c1ccc(-c2nc(-n3ccnc3)nc(-n3ccnc3)n2)cc1`, 4.8%. Consider `C=C(C)CNC(=S)NNC(=O)CCn1c2ccccc2c2ccccc21`, for which the inhibition was -10.4%. With `Cc1onc(-c2ccccc2)c1C(=O)N1CCCN2C(=O)c3ccccc3C21` (stereo not drawn) the figure was -4.5%; with `CS(=O)(=O)N(CC(O)CON=C1c2ccccc2-c2ccccc21)c1ccc(F)cc1` (stereo not drawn), 4.1%; with `CCCCC(C(=O)NC1CCCC1)N(C(=O)c1snc(C(N)=O)c1N)c1ccc(OCC)cc1` (stereo not drawn), 4.9%. With `CCCCC1(CC(=O)OC)C(=O)N(c2ccccc2)N(c2ccccc2)C1=O` the figure was -3.2%; with `COc1ccc(S(=O)(=O)CC(=O)c2cc3cccc(C)c3oc2=O)cc1`, -0.3%; with `COC(=O)C1=C(C)N(CC2CC2)C(=NCc2cc(OC)c(OC)c(OC)c2)N[C@H]1c1ccccc1`, -3%. With `C=CC(=O)NCCCc1cc(C(C)(C)C)c(O)c(C(C)(C)C)c1` the figure was 8.3%; with `O=c1[nH]ncn1-c1ccccc1`, 0.1%; with `Cc1ccc(S(=O)(=O)N(CCCO)CC(O)CON=C2c3ccccc3-c3ccccc32)cc1` (stereo not drawn), 4%.

Consider `CC(=O)Nc1ccc(NC(=O)C(Sc2ccccc2)c2ccccc2)cc1` (stereo not drawn), for which the inhibition is -1.5%. With `Cc1c(-n2c(SC(C)C(=O)NC(N)=O)nc3ccccc3c2=O)c(=O)n(-c2ccccc2)n1C` (stereo not drawn) the figure was -4.9%; with `CCOC(=O)c1cc2c(=O)n3cccc(C)c3nc2n(Cc2ccccc2Cl)c1=N`, 85.6% (active); with `CN(C)c1nccc(N(Cc2ccccc2)Cc2ccccc2)c1C#N`, 49.1%. With `COc1ccc(NC(=O)Cc2c(Cl)cccc2Cl)cn1` the figure was 9%.

As to `CC(C(=O)Nc1ccccc1Oc1ccccc1)c1ccccc1` (stereo not drawn), the inhibition was 83.2% (active). Take `CCN(c1cccc(C)c1)S(=O)(=O)c1ccc2c(c1)oc(=O)n2C`: the inhibition was 1.9%. With `CCN(CC1COc2ccccc2O1)C(=S)Nc1ccc(F)cc1` (stereo not drawn) the figure was 8.3%; with `CC(C)NC(=S)NN(c1ccccc1)c1ccccc1`, 11.8%. With `COc1ccc(OC)c(-c2csc(N(CC3CCCO3)C(=O)Cc3ccccc3)n2)c1` (stereo not drawn) the figure was 17.6%; with `COc1cc(CNCCO)cc(Cl)c1OCc1ccccc1Cl`, 14.7%; with `COC(=O)C1=C(C)N(Cc2cccnc2)C(=O)C1`, -5.2%. With `O=C(Nc1ccccc1N1CCOCC1)c1cccnc1Cl` the figure was 3.4%. With `Cc1nc([N+](=O)[O-])cn1CC(=O)Nc1ccc(F)c(Cl)c1`, the inhibition is 1.9%. With `Oc1ccccc1N=Nc1nc(-c2ccccc2)c(-c2ccccc2)[nH]1` the figure was 15.7%; with `COc1cc(/C=N/OCC(=O)NC2CCCCC2C)ccc1OCc1ccc(Cl)cc1` (stereo not drawn), -3.5%. As to `COc1cc(/C=C/C(=O)OCN2C(=O)c3ccccc3C2=O)ccc1OC(F)F`, the inhibition was 0.4%. With `Cc1cc(C(=O)NCC(=O)O)c(C)o1` the figure was 2.3%; with `CCN1C(=O)C(O)(C2COC(C)(C)CC2=O)c2ccccc21` (stereo not drawn), 7.4%. With `COc1ccc(NC(=O)/C(Cl)=C(/Cl)S(=O)(=O)Cc2ccccc2)cn1` the figure was 93.7% (active); with `CCOC(=O)c1ccc(NC(=O)c2ccc3c(c2)C(=O)N(Cc2cccnc2)C3=O)cc1`, -16.9%.

With `O=C(Nc1ccc(N2CCOCC2)cc1)c1cc(-c2ccncc2)nc2ccccc12`, the inhibition was 15.8%. With `COc1ccccc1-n1c(SCC(=O)Nc2cccc(C)c2)nc2c(c1=O)SCC2` the figure was 0.7%. As for `N#CCc1c(C#N)c(N)nc(Nc2ccccc2)c1C#N`, the inhibition was 1.4%. With `COc1ccccc1NC(=O)CN1CCN(CC(=O)Nc2cc(NC(C)=O)ccc2OC)CC1` the figure was -4.4%; with `CCc1ccc(C(=O)COC(=O)[C@@H](NC(N)=O)[C@@H](C)CC)cc1`, 0.9%; with `c1cc2c3c(cccc3c1)C(N1CCCCCC1)=N2`, 17.5%. With `O=C(CCn1ccnc1)Nc1cc(Cl)ccc1O` the figure was 4.7%.

For the compound `COc1ccccc1CNC(=O)CSc1nc2ccccc2c(=O)n1CCCN1CCOCC1`, the inhibition was 1.4%.

For the compound `Cc1ccc(N/N=C(\C#N)C(=N)N2CCCCCC2)cc1`, the inhibition is -5%. With `Cc1ccc(CNC(=O)c2ccc(CS(=O)(=O)c3ccccc3C)o2)cc1` the figure was 7.3%; with `OC(CNCCc1ccc(C(F)(F)F)cc1)COc1ccc2ccccc2c1` (stereo not drawn), 30.5%.

As for `Cc1cccc(C(=O)N(CCc2ccccc2)Cc2ccccc2)c1[N+](=O)[O-]`, the inhibition is 14%.

Take `COc1cccc(NC(=O)COC(=O)CC(NC(N)=O)c2ccc(Cl)cc2)c1` (stereo not drawn): the inhibition was -13.8%.

`Cc1cc(/C=C2\SC(=O)N(C)C2=O)c(C)n1-c1ccc(S(N)(=O)=O)cc1`: the inhibition was 5%.

Consider `N=C1SCC(=O)N1c1ncc(Cc2ccccc2Cl)s1`, for which the inhibition is 38%. With `CCOC(=O)N1CCN(C(=O)CS(=O)Cc2nc(-c3cccc(C)c3)oc2C)CC1` (stereo not drawn) the figure was -4.3%; with `CCCCOc1ccccc1NC(=O)c1ccc(=O)[nH]c1`, 2.2%; with `COc1ccc(NC(=O)CN2CCN(C3c4ccccc4-c4ccccc43)CC2)cc1`, 9.6%. With `O=C(CSc1nnc(C2CCCCC2)n1Cc1ccccc1)NCc1ccco1` the figure was -1.4%. Take `CC(=O)c1c(C)nc2ccccn12`: the inhibition was 5.4%. With `O=C(O)CN1C(=O)/C(=C/c2ccc(SCc3ccccc3)o2)SC1=S` the figure was 4.7%; with `O=C(O)c1ccc(/C=N/NC(=O)c2cc(-c3ccc4c5c(cccc35)CC4)n[nH]2)cc1`, 4%; with `Cc1ccc(S(=O)(=O)N2CCCCC2)cc1NC(=O)COC(=O)C1CC2C=CC1C2` (stereo not drawn), -2.7%. With `CCOC(=O)c1c(C)n(C)c2cc(Br)c(OC)cc12` the figure was 7.4%; with `CCn1cc(CN2CCC(C(=O)Nc3ccc(Oc4ccccc4)nc3)CC2)cn1`, 17%.
